Test results: PubChem BioAssay (EPA / NIEHS)
Results filed as inconclusive are left out. Activity calls are given as the source filed them. The calls were made as follows: active = hit-call score of the fitted dose curve at least 0.9, where 1 is the maximum; inconclusive = response in the unintended direction; inactive = score below 0.9.

Columns and labels:
[1] = molecular target: human Matrix Metalloproteinase-9 (MMP9), MMP9 (gene 4318) (UniProt P14780); test: NVS_ENZ_hMMP9: NovaScreen (NVS) Enzymatic Assay for human Matrix Metalloproteinase-9 (MMP9) (AID 2283190);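 also: cell-free recombinant MMP9 protease activity read by fluorescent substrate signal; active means inhibition seen as loss of fluorescence signal versus DMSO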
In short: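 Extracted enzyme, fluorescent substrate, 1 h post-dose read. Single conc 25 uM in duplicate, then concentration series for actives. Activity = signal loss relative to DMSO negative control.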

[2] = molecular target: Collagenase 3 (Homo sapiens) (UniProt P45452); test: NVS_ENZ_hMMP13: NovaScreen (NVS) Enzymatic Assay for human Matrix Metalloproteinase-13 (MMP13) (AID 2283182)
In short: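 Recombinant MMP13 cleaving fluorescent substrate, cell-free, measured 1 h after dosing. Primary duplicate screen at 25 uM; actives tested in concentration-response up to 50 uM; loss of signal relative to DMSO.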

[3] = molecular target: human Matrix Metalloproteinase-2 (MMP2), MMP2 (gene 4313) (UniProt P08253); test: NVS_ENZ_hMMP2: NovaScreen (NVS) Enzymatic Assay for human Matrix Metalloproteinase-2 (MMP2) (AID 2283184)
In short: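 Cell-free recombinant MMP2 activity with a fluorescent substrate, read 1 h after dosing. Primary screen in duplicate at 25 uM; actives then run in concentration series; loss of signal fitted versus DMSO.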

[4] = molecular target: human Matrix Metalloproteinase-7 (MMP7), MMP7 (gene 4316) (UniProt P09237); test: NVS_ENZ_hMMP7: NovaScreen (NVS) Enzymatic Assay for human Matrix Metalloproteinase-7 (MMP7) (AID 2283183)
Procedure: NVS_ENZ_hMMP7 is a biochemical, single-readout assay that uses extracted gene-proteins in a cell-free assay. Measurements were taken 1 hour after chemical dosing in a 96-well plate.NVS_ENZ_hMMP7 is one of one assay component(s) measured or calculated from the NVS_ENZ_hMMP7 assay. It is designed to make measurements of enzyme activity, a form of enzyme reporter, as detected with fluorescence intensity signals by Fluorescence technology.Data from the assay component NVS_ENZ_hMMP7 was analyzed into 1 assay endpoint. This assay endpoint, NVS_ENZ_hMMP7, was analyzed in the positive analysis fitting direction relative to DMSO as the negative control and baseline of activity. Using a type of enzyme reporter, loss-of-signal activity can be used to understand changes in the enzymatic activity as they relate to the gene MMP7. Furthermore, this assay endpoint can be referred to as a primary readout, because this assay has produced multiple assay endpoints where this one serves a enzymatic activity function. To generalize the intended target to other relatable targets, this assay endpoint is annotated to the protease intended target family, where the subfamily is matrix metalloproteinase.
Binding assays used specific radioligands (tritiated, iodinated) with non-radioactive competitive displacement ligands in agonist or antagonist protocols (as indicated) and various reference compounds and inhibitors to titrate specific binding to receptors and transporters. Most enzyme assays (CYPs, kinases, phosphatases, proteases, HDACs) used recombinant protein and specific substrates (fluorescence mostly, some colorimetric and radioactive) and inhibitors, followed by a biochemical separation of substrate and product. All assays for the biochemical HTS were initially run in duplicate at a single concentration (10 uM for CYP450 assays and 25 uM for all others). Assay-chemical combinations meeting a pre-defined threshold (e.g., 30% inhibition and other criteria defined below) were then run in singleton concentration-response format with maximum concentration of 20 uM for CYPs and 50 uM for all others. Each assay was run with positive and negative controls, and concurrent controls on every plate. The follow-up (secondary) screen tested active chemical-pairs in concentration series, as well as a few additional assays not tested in the primary screen, some selected negative inactives, and several cases re-run in the concentration series for confirmatory purposes.

[5] = molecular target: human Phosphodiesterase 4A1 (PDE4A1), PDE4A (gene 5141) (UniProt P27815); test: NVS_ENZ_hPDE4A1: NovaScreen (NVS) Enzymatic Assay for human Phosphodiesterase 4A1 (PDE4A1) (AID 2283191)
In short: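 Cell-free recombinant human PDE4A1 with fluorescent substrate; product separated by electrophoretic mobility shift, 1 h. Screened at 25 uM, then up to 50 uM in concentration-response; loss of signal fitted against DMSO.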

[6] = molecular target: human Matrix Metalloproteinase-1 (MMP1), MMP1 (gene 4312) (UniProt P03956); test: NVS_ENZ_hMMP1: NovaScreen (NVS) Enzymatic Assay for human Matrix Metalloproteinase-1 (MMP1) (AID 2283181)
In short: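 Human MMP1 enzyme activity measured by fluorescence 1 h after dosing, cell-free, with a specific substrate. Screened in duplicate at 25 uM; hits (e.g. 30% inhibition) run in concentration-response up to 50 uM; loss of signal versus DMSO.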

[7] = molecular target: human NIMA (Never In Mitosis Gene A)-Related Kinase 2 (NEK2), NEK2 (gene 4751) (UniProt P51955); test: NVS_ENZ_hNEK2: NovaScreen (NVS) Enzymatic Assay for human NIMA (Never In Mitosis Gene A)-Related Kinase 2 (NEK2) (AID 2283188)
In short: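 Cell-free NEK2 enzyme activity after 1 h exposure, read by fluorescence with electrophoretic mobility shift separating substrate and product. Primary screen in duplicate at 25 uM; actives then run as concentration series. Loss of signal versus DMSO scored.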

[8] = molecular target: human MET Proto-Oncogene, Receptor Tyrosine Kinase (MET), MET (gene 4233) (UniProt P08581); test: NVS_ENZ_hMet: NovaScreen (NVS) Enzymatic Assay for human MET Proto-Oncogene, Receptor Tyrosine Kinase (MET) (AID 2283180)
In short: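 Cell-free MET kinase assay using recombinant protein and fluorescent substrate, with mobility-shift separation; read 1 h after dosing. Primary duplicate at 25 uM; actives in singleton concentration-response to 50 uM maximum. Signal loss versus DMSO.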

[9] = molecular target: human p21 Activated Kinase 4 (PAK4), PAK4 (gene 10298) (UniProt O96013); test: NVS_ENZ_hPAK4: NovaScreen (NVS) Enzymatic Assay for human p21 Activated Kinase 4 (PAK4) (AID 2283189)
In short: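 Cell-free recombinant human PAK4 activity assay; fluorescent substrate and product separated by electrophoretic mobility shift, read 1 h after dosing. Initially tested in duplicate at 25 uM, relative to DMSO baseline.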

[10] = molecular target: human Matrix Metalloproteinase-3 (MMP3), MMP3 (gene 4314) (UniProt P08254); test: NVS_ENZ_hMMP3: NovaScreen (NVS) Enzymatic Assay for human Matrix Metalloproteinase-3 (MMP3) (AID 2283185)
In short: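 Cell-free recombinant human MMP3 activity, fluorescence intensity read 1 h after dosing. Primary screen duplicate at 25 uM, actives retested in concentration series; loss of signal vs DMSO baseline.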

Sequence of human Matrix Metalloproteinase-2 (MMP2), MMP2 (gene 4313) (P08253 whole entry, looked up): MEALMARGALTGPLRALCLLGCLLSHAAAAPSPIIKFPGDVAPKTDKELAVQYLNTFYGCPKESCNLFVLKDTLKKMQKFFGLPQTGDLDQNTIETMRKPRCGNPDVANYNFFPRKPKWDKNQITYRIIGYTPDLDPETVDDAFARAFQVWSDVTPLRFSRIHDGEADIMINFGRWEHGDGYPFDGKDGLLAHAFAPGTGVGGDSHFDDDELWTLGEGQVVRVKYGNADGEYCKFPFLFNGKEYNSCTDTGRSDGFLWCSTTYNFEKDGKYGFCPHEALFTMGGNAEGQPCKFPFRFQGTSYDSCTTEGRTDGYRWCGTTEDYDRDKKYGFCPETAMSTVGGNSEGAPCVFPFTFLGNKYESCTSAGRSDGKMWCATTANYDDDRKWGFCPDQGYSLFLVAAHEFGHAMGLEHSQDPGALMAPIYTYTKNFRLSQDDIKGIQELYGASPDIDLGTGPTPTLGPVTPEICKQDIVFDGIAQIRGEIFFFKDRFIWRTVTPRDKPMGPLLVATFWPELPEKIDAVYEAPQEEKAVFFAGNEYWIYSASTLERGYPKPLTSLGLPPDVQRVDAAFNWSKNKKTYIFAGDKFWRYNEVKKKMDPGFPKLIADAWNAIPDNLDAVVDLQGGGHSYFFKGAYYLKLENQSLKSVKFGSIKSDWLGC
Sequence of human Matrix Metalloproteinase-7 (MMP7), MMP7 (gene 4316) (P09237 whole entry, looked up): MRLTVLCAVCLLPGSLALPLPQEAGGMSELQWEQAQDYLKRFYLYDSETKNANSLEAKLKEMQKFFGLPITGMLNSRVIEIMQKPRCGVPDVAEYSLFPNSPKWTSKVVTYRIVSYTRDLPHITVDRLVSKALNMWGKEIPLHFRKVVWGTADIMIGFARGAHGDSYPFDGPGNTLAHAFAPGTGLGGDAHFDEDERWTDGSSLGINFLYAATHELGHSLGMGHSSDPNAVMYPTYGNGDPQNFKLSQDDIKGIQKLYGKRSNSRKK
Sequence of human Matrix Metalloproteinase-9 (MMP9), MMP9 (gene 4318) (P14780 whole entry, looked up): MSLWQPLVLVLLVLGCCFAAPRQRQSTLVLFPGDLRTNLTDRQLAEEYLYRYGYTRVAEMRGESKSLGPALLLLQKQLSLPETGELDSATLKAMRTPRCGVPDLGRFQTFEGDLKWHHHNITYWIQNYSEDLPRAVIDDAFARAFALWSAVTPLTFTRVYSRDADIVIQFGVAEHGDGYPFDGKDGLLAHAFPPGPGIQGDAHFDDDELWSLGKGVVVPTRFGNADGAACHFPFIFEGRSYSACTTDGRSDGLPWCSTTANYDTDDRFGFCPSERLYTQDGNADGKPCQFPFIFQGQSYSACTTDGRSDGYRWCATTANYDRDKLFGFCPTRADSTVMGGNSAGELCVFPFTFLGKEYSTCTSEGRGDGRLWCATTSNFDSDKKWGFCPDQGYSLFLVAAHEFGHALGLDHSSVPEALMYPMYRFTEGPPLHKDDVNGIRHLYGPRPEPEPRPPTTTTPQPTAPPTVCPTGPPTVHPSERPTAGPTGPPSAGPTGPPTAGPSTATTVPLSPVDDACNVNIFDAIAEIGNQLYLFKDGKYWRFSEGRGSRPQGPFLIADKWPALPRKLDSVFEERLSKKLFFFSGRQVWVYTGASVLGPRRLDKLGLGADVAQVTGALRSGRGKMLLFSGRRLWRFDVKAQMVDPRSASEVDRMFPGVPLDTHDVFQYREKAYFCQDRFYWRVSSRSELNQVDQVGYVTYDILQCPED
Sequence of human Matrix Metalloproteinase-1 (MMP1), MMP1 (gene 4312) (P03956 whole entry, looked up): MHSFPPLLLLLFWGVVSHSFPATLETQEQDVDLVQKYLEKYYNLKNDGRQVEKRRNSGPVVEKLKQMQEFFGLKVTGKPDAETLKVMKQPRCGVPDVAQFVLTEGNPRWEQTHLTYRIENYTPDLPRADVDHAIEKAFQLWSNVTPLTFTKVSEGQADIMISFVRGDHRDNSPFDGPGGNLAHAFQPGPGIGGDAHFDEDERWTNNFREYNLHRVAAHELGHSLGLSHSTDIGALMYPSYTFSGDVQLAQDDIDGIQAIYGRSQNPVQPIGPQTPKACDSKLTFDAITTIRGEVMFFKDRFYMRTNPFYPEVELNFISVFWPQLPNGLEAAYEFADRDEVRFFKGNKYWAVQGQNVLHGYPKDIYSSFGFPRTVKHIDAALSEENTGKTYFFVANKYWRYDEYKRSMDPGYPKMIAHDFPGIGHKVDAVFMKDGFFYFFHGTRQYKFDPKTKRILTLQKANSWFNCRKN
Sequence of human MET Proto-Oncogene, Receptor Tyrosine Kinase (MET), MET (gene 4233) (P08581 whole entry, looked up): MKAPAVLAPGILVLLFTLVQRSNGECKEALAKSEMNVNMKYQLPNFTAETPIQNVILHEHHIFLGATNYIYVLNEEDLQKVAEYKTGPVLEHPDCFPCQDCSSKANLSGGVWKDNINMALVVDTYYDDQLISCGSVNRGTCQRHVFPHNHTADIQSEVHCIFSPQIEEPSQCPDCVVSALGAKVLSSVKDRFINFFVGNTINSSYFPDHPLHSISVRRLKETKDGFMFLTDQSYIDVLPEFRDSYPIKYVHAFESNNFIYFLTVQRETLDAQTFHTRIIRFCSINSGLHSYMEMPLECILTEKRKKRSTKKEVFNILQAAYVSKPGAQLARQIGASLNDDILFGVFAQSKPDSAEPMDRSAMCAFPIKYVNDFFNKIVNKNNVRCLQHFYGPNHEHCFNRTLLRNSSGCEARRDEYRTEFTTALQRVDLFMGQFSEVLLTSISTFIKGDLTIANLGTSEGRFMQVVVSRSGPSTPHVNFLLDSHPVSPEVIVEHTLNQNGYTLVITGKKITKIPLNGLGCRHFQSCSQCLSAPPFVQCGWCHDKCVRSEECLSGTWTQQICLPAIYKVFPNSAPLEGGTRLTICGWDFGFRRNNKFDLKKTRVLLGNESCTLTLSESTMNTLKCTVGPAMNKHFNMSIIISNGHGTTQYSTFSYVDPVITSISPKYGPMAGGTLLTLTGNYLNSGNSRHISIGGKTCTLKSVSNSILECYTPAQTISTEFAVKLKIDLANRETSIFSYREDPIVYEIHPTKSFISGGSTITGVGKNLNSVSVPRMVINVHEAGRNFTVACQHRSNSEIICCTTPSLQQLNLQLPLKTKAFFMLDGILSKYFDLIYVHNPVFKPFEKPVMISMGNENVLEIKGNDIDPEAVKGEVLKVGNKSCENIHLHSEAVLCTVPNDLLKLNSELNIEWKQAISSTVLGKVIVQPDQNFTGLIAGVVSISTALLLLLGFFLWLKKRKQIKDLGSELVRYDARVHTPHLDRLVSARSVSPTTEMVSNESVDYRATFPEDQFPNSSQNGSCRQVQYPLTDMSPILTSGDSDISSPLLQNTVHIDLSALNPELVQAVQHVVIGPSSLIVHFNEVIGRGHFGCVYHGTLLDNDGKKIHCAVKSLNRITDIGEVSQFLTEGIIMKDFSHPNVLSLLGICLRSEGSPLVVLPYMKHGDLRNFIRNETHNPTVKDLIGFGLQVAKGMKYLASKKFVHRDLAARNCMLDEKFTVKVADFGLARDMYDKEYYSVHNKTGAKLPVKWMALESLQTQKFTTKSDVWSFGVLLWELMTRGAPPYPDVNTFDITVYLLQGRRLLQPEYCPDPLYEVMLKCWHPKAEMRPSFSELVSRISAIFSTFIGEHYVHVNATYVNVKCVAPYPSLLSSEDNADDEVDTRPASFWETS
Sequence of human Matrix Metalloproteinase-3 (MMP3), MMP3 (gene 4314) (P08254 whole entry, looked up): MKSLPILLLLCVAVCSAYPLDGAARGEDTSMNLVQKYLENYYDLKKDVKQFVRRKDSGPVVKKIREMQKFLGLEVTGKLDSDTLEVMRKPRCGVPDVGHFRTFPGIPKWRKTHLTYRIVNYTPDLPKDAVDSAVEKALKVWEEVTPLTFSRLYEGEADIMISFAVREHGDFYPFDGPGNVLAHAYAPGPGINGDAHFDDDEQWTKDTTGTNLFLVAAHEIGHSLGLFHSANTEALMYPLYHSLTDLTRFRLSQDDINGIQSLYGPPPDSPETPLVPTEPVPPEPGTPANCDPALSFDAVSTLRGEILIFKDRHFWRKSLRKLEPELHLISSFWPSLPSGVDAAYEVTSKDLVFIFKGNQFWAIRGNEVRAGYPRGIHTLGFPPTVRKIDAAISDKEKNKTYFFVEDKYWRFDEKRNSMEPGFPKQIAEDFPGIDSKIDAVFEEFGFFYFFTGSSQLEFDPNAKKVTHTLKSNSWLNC
Sequence of human p21 Activated Kinase 4 (PAK4), PAK4 (gene 10298) (O96013 whole entry, looked up): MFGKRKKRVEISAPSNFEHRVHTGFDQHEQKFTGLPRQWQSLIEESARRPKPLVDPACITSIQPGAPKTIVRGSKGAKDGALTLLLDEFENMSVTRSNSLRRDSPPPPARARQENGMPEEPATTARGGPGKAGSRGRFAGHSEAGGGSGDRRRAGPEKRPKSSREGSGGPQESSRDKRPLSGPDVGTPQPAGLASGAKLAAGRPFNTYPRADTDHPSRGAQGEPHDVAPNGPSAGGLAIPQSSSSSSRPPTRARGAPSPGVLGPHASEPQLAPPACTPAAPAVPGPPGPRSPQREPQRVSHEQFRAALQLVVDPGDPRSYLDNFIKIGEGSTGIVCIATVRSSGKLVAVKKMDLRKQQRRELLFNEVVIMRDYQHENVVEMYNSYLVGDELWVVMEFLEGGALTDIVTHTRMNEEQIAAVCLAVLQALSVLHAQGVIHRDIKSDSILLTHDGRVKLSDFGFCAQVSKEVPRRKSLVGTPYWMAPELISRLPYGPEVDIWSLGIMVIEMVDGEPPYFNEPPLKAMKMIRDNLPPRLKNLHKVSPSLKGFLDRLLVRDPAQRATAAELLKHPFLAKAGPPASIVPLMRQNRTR
Sequence of human NIMA (Never In Mitosis Gene A)-Related Kinase 2 (NEK2), NEK2 (gene 4751) (P51955 whole entry, looked up): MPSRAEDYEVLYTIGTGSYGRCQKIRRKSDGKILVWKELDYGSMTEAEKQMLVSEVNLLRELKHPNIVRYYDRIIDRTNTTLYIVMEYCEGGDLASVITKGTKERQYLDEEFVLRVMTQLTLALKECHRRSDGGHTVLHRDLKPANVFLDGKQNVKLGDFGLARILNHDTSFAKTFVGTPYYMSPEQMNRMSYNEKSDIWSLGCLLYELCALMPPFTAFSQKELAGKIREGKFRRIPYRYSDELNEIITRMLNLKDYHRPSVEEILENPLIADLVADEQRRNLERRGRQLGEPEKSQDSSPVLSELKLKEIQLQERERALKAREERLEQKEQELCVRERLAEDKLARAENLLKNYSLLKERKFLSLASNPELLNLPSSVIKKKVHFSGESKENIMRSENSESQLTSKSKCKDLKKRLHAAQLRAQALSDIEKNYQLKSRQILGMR

Cc1c([N+](=O)[O-])cc2c(c1[N+](=O)[O-])C(C)(C)CC2(C)C
AC50 [1]: 7.49 µM (active)

COP(=O)(O)OC
AC50 [1]: 9.97 µM (active)

Nc1ccc(Cl)cc1
outcome [1]: inactive

CC(Cc1ccc(OCC(=O)O)cc1)NCC(O)c1csc(C(F)(F)F)n1 (stereo unspecified)
outcome [2]: inactive | AC50 [3]: 2.3 µM (active) | outcome [1]: inactive

c1nc[nH]n1
outcome [3]: inactive

CSC(C)(C)C=NO
outcome [4]: inactive | AC50 [3]: 7.52 µM (active) | outcome [5]: inactive

CCCCN(CCCC)N=O
outcome [4]: inactive

CCCN(CCC)c1c([N+](=O)[O-])cc(C(C)C)cc1[N+](=O)[O-]
AC50 [6]: 8.62 µM (active)

CCN(CC)c1ccccc1
outcome [2]: inactive

CCC1(c2ccccc2)C(=O)N=C(O)NC1=O (stereo unspecified)
AC50 [3]: 15.4 µM (active) | outcome [1]: inactive

CCOP(=S)(OCC)SCSCC
outcome [4]: inactive | outcome [3]: inactive

CCCCC(CC)COP(=O)(Oc1ccccc1)Oc1ccccc1 (stereo unspecified)
AC50 [1]: 2.08 µM (active)

Cc1ccc(O)cc1C
AC50 [6]: 4.79 µM (active)

CCOc1ccc(C(C)(C)COCc2cccc(Oc3ccccc3)c2)cc1
outcome [4]: inactive | AC50 [3]: 36 µM (active) | outcome [7]: inactive

CC(C)(C)OOC(C)(C)C
outcome [8]: inactive | outcome [9]: inactive

O=P(OCC(Br)CBr)(OCC(Br)CBr)OCC(Br)CBr (stereo unspecified)
AC50 [1]: 4.32 µM (active)

O=[N+]([O-])c1ccccc1
outcome [10]: inactive
